SW480 rereplic: A quantitative high throughput screen for small molecules that induce DNA re-replication in SW480 colon adenocarcinoma cells; SW480 DNA re-replication, Hoechst DNA content imaging, 48 h; 340,000 tested, 1.8% active; Potency, µM (highest dose often 46.1 µM), for inactives: top-dose re-replication activation, hits mostly activators; further: potency means the concentration at half of the fitted maximal effect; % of control where 0% means no effect; nearly all actives have a fitted effect of over 55% in size
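Cells (250 per well) received 23 nL compound or DMSO by pin tool and were kept 48 hr at 37 C, 5% CO2. Nuclei were then stained with Hoechst for 40 min and scanned for DNA content.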
MCF10A rerep: A quantitative high throughput screen for small molecules that induce DNA re-replication in MCF 10a normal breast cells; MCF 10A DNA re-replication, Hoechst nuclear intensity, 48 h; Potency, µM (series often up to 46.1 µM), for inactives: top-dose activity, positive = re-replication, hits mostly activators; 350,000 tested, 2.9% active; AID 624296, 2012; further: potency means the concentration at half of the fitted maximal effect; % of control where 0% means no effect; nearly all actives have a fitted effect of over 50% in size
Chronic BCR inh: qHTS Assay to Find Inhibitors of Chronic Active B-Cell Receptor Signaling | ABC-DLBCL IkBa-CBG/CBR reporter, luminescence ratio, 4 h | Potency, µM (doses to about 46.1 µM), without a hit: at the top dose activity change, negative = inhibition, actives largely listed as inhibitors | 340,000 tested, 0.05% active | AID 493014, 2011; active means well fitted inhibition curve with a large enough effect in the signal ratio, with a control signal flat, not every such curve was filed as active; inconclusive means small, poorly fitted or top-dose-only effect, or effect the other way, or a change in a side signal; the % refers to the signal ratio;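 further: potency means the concentration at half of the fitted maximal effect; plate controls were basal doxycycline-induced cells for no effect and cells given 10 µM MG132 for full effect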
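Cell line TMD8 (human ABC DLBCL), stably expressing tet-inducible CBG68-IkBa fusion and CBR; IMDM/0.5% FBS; cpd up to 46 uM; dox induction, 4 h, 37C/5% CO2; dual luminescence; green/red ratio; MG132 control.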
RORg inh: qHTS for inhibitors of ROR gamma transcriptional activity; 310,000 tested, 5.4% active; Nuclear receptor ROR-gamma (Mus musculus), P51450; AID 2551, 2010; Potency, µM (doses to about 53.6 µM), for the others: top-dose activity change, negative = inhibition, hits mostly inhibitors; Drosophila S2 Gal4-RORgamma UAS-luciferase reporter, 20 h; further: potency means the concentration at half of the fitted maximal effect; on the % scale 0 is the no-effect control and ±100 the full control effect; nearly all actives have a fitted effect of over 60% in size
Target sequence (P51450 whole entry, looked up, the tested form may be a part): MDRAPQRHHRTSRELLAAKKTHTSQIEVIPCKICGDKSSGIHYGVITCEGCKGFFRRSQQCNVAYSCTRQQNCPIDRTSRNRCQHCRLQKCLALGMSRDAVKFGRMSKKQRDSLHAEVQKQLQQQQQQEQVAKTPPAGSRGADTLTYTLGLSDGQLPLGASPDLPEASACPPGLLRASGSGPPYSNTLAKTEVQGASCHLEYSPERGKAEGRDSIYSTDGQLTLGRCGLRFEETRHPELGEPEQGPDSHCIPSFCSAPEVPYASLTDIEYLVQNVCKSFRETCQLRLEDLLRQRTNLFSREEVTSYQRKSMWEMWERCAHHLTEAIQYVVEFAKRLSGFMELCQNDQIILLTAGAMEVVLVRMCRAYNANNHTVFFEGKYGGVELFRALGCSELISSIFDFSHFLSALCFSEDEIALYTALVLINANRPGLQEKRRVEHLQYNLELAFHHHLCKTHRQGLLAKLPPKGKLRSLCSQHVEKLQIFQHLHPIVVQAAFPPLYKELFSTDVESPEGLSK
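A Gal4/UAS one-hybrid system in insect cells: metallothionein-promoter Gal4–ROR gamma fusion plus Photinus luciferase reporter. Copper sulfate 700 uM final, 20 hr ambient incubation, luminescent detection after 10 min with reagent.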
VP16 counter: VP16 counterscreen qHTS for inhibitors of ROR gamma transcriptional activity; Drosophila S2 Gal4-VP16 UAS-luciferase, luminescence, 20 h; AID 2546, 2010; 310,000 tested, 3.5% active; Potency, µM (titrated, usually from 53.6 µM), without a hit: top-dose activity, negative = inhibition, most hits filed as inhibitors;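 further: Gal4-VP16 expression switched on by copper sulfate through the metallothionein promoter; potency means the concentration at half of the fitted maximal effect; on the % scale 0 is the no-effect control and ±100 the full control effect; nearly all actives have a fitted effect of over 50% in size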
Giardia killer: Small Molecules that selectively kill Giardia lamblia: qHTS; activity change, % at 7.66 µM, hits read low; 340,000 tested, 0.15% active; Giardia lamblia trophozoite viability; in the data active means activity change below about -80%; inconclusive means between about -30% and that limit;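 further: parasites exposed to compound for two days anaerobically before the ATP read; on the % scale 0 is the no-effect control and ±100 the full control effect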
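Luminescence from cellular ATP indicates surviving trophozoites (100 cells/well) following 48 hrs anaerobic compound treatment at 37 deg C; signal develops 15-30 min at room temperature.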
Active calls of the source: *; ? = inconclusive; . = no result given; [ ] = dose if it differs, or a comment. Sampled rows, rich in hits. Any-hit rate of the full collection: about 8.3%. Unless noted, the call rests on the fitted dose curve; in most records, active means well fitted curve in the direction sought with a large enough effect; inconclusive means small, poorly fitted or top-dose-only effect, or another doubt; inactive means no such curve, though single readings can be large; an effect the other way counts as inactive or inconclusive.

SMILES | SW480 rereplic | MCF10A rerep | Chronic BCR inh | RORg inh | VP16 counter | Giardia killer
Cn1c(=N)c(S(=O)(=O)c2ccccc2)cc2c(=O)n3ccccc3nc21 | ? | 18µM* | 10% | -43% | 3% | 8
Cc1ccccc1C(=O)NNc1ccc(-c2csnn2)cc1 | 3% | 18µM* | ? | 10% | 4% | 6
COc1cccc(CN=c2c([N+](=O)[O-])nn(-c3ccccc3C)n2O)c1 | -6% | -6% | 10% | ? | -3% | -109*
CCC(=O)NNC(=O)CSc1nnc(-c2ccccc2)c(-c2ccccc2)n1 | -2% | 1% | 1% | -17% | -10% | 4
NC(=S)NNc1cc(Cl)cc(Cl)c1 | 1% | -2% | -14% | 2.2µM* | 4µM* | 10
COC(=O)Cc1ccc(NC(=S)NNC(=O)c2ccccc2Br)cc1 | 1% | -9% | ? | 1.6µM* | 18µM* | 1
N=c1c(C(=O)NCc2ccco2)cc2c(=O)n3ccccc3nc2n1C1CCCC1 | 21µM* | 21µM* | 4% | 0% | 0% | 13
N#Cc1c(-c2ccccc2)cc(-c2ccccc2)[nH]c1=O | 10% | -3% | ? | -14% | 5% | 20
CCOC(=O)C1CCCN(C(=O)c2cc3cc(Br)ccc3oc2=O)C1 (centres undefined) | 6.3µM* | 5% | 1% | -8% | 5% | 14
CCN1CCN(C(=O)/C=C/c2ccc(C(C)C)cc2)CC1 | 8% | ? | . | . | . | 14
CCCCC(CC)C(=O)Nc1ccc(C)c(O)c1 (centres undefined) | 1% | 0% | -1% | 26% | 4% | 8
Cc1ccc2nc3c(cc(C(=O)NCc4ccco4)c(=N)n3Cc3ccco3)c(=O)n2c1 | 24% | ? | 6% | -12% | 0% | -24
N#Cc1nc(N2CCCCC2)nc(N(c2ccccc2)c2ccccc2)n1 | . | . | . | . | . | -1
CC1CCN(c2[nH]c(=S)c(C#N)c3c2CCCC3)CC1 | -1% | -5% | 0% | 7.1µM* | ? | 3
CC(C)(C(=O)Nc1nccs1)c1ccccc1 | -5% | 0% | ? | -3% | 3% | -8
CCN(CCCNC(=O)CNC(=O)c1nn(-c2ccc(OC)c(OC)c2)c(=O)c2ccccc12)c1ccccc1 | 10% | 20% | ? | 10% | -6% | 9
Clc1ccc2nc(-c3ccncc3)cc(-c3ccccc3)c2c1 | -11% | -8% | -9% | 12% | -19% | 6
Cn1c(/C(C#N)=C(\O)c2ccc([N+](=O)[O-])cc2)nc2ccccc21 | -58% | 6% | ? | 1% | 1% | -9
CC(NC(=S)NC1CCCCC1)c1ccccc1 (centres undefined) | -1% | -2% | 3% | -18%[1.91 µM] | ? | 1
CCOc1c(Cl)cc(/C=N/NC(N)=S)cc1OC | 0% | 20% | 0% | 7.1µM* | 16µM* | -10
Cc1cc(C2CCCCC2)n(O)c(=O)c1 | ? | ? | ? | 2µM* | 2.2µM* | 17
Cc1cccc(C(=O)NC(=S)Nc2ccc(S(=O)(=O)N3CCCCC3)cc2)c1 | 9% | 19% | 0% | 14µM* | 10µM* | 18
S=C(NCc1ccncc1)NC1CCCCC1 | -33% | 2% | 5% | 3% | -5% | 40
CC(C)c1ccc(NC(=O)c2ccc(NS(C)(=O)=O)cc2)cc1 | 5% | 9.2µM* | ? | ? | 2% | -8
CC(C)NC(=O)NC(=O)COC(=O)c1ncc(Cl)c(Cl)c1Cl | -2% | 0% | -7% | -31% | 27% | -27
